# Source: PubChem BioAssay AID463173 (ICCB-Longwood Screening Facility, Harvard Medical School, 2010)
# About 1,700 (3.3%) of roughly 52,000 compounds were called active. This is one part of a sample in which actives are shown more often than they occur. A number with no mark means an inactive call. No stated cut-off is given here; in the data, active means survival mostly below about 52% (no sharp cut-off); inactive means mostly above about 56%.
# System: Wild type
# Assay: S. aureus survival, RN4220 and DeltatarO strains – OD600, teichoic acid synthesis inhibitors, primary screen (AID 463173)
# Conditions: S. aureus RN4220 wild type/DeltatarO growth, OD600, 18 h, stronger effect = lower value, screened at 18.75 µg/mL (by protocol)
row,Structure (SMILES),survival
1,CCOc1ccc(NC(=O)N2CCC(CN3CCC(C)CC3)CC2)cc1,127%
2,CCC(=O)N1CCc2cc(S(=O)(=O)NCCC(=O)Nc3ccc(CC)cc3)ccc21,73%
3,Cc1ccc(C(C)C)c(OCC(O)CN2CCN(c3ccccc3F)CC2)c1 (stereo unspecified),-3% (active)
4,CCOC(=O)c1cccc(Nc2cc(-c3ccccc3)ncn2)c1,40%
5,Cc1ccccc1NC(=O)c1c(NC(=O)c2ccccc2)sc2c1CCC2,137%
6,CCCCSCCCNC(=O)c1cc(-c2cccnc2)nc2ccc(S(=O)(=O)N3CCC(C)CC3)cc12,89%
7,Clc1ccc(CCNc2nc3ccccc3c3nc(-c4ccccc4)nn23)cc1,38%
8,O=C(c1cccn1-c1nnc(N2CCCC2)s1)N1CCN(c2ccccc2)CC1,19%
9,CCOC(=O)N1CCc2c(sc(NCc3cccc(F)c3)c2C(=O)Nc2ccc(OC)cc2OC)C1,68%
10,CCn1c(=O)n(-c2ccc3c(c2)OCO3)c2nc(-c3ccc(C(C)C)cc3)nc(C(N)=O)c21,130%
11,Cc1ccc(NC(=O)Nc2nnc(N3CCCCC3)s2)c(C)c1,97%
12,C#CCNc1c2c(nc3nnnn13)CCCC2,104%
13,Cc1ccccc1CN1C(=O)C(O)(c2c[nH]c3ccccc23)c2cc(Cl)ccc21 (stereo unspecified),-11% (active)
14,Cc1cccc(-n2cnc3cc(C(=O)NC4CCCCCC4)ccc32)c1,124%
15,CCCCN(C)C(=O)Cn1ncc2c([nH]c3ccc(C)cc32)c1=O,81%
16,COc1ccc(C2=C(C)C(=O)N(Cc3ccc(C(=O)NCc4ccc(C)cc4)cc3)S2(=O)=O)cc1,89%
17,Cc1nc2ccccn2c(=O)c1NC(=O)c1ccc(C(F)(F)F)cc1,-2% (active)
18,COCCc1nn2c(=O)cc(COC(=O)c3ccccc3C)nc2s1,-6% (active)
19,CN1C(N)=NC(=O)C1(CO)CO,104%
20,Cc1cc(C(=O)Nc2cccc(C(F)(F)F)c2)c2c(C)nn(-c3cccc(F)c3)c2n1,-1% (active)
21,CCc1nn2c(=O)cc(COC(=O)c3cccc(NC(=O)c4ccccc4C)c3)nc2s1,91%

row,Structure (SMILES),survival
1,CCOC(=O)c1ccc(N2C(=O)c3n[nH]c(C)c3C2c2ccc(C(C)(C)C)cc2)cc1 (stereo unspecified),81%
2,CCOC(=O)c1noc2ncn(CC(=O)Nc3cc(Cl)ccc3OC)c(=O)c12,76%
3,COc1ccc(C(=O)CC2(O)C(=O)N(Cc3ccccc3)c3ccc(Br)cc32)cc1 (stereo unspecified),57%
4,COc1ccc(Cn2c(=O)sc3ccccc32)cc1,111%
5,Cc1ccccc1Cn1c(CN2CCC(C(=O)NCc3ccc(Cl)cc3)CC2)cc2ccccc21,60%
6,CC1CCN(c2nc(-c3ccc(Br)cc3)nc3ccccc23)CC1,105%
7,CCOc1ccc(NC(=O)CCc2c(C)nc3cc(-c4ccccc4OC)nn3c2C)cc1,76%
8,COc1cc(Cl)c(NC(=O)CN(C)S(=O)(=O)c2ccc3c(c2)CCCC(=O)N3)c(OC)c1,59%
9,CC(C)(C)OC(=O)N1CCC(c2c(C(=O)NC3CCN(Cc4ccccc4)CC3)cnn2-c2ccc(F)cc2F)CC1,-4% (active)
10,Cc1cccc(-c2nc3ccccc3n3c(-c4ccccc4)c4c(=O)n(C)c(=O)n(C)c4c23)c1,121%
11,CCCCOc1ccc(Cn2c(=O)sc3ccccc32)cc1OC,-5% (active)
12,Cc1ccc(NC(=O)c2cc(S(=O)(=O)N3CCCCC3)c[nH]2)cc1N(C)C,87%
13,O=C(Nc1cccc(Cl)c1)c1cc2c(=O)[nH]c3ccccc3c2s1,63%
14,CSc1ncc(C(=O)N2CCN(c3cccc(C(F)(F)F)c3)CC2)c(C)n1,73%
15,COC(=O)c1ccc2c(c1)N(CC(=O)Nc1cccc(C(F)(F)F)c1)C(=O)c1ccccc1S2,77%
16,COc1ccc(-c2nc3sc(CCNC(=O)C(=O)Nc4cc(C)cc(C)c4)c(C)n3n2)cc1,89%
17,COc1ccc(Nc2ncnc3c2cnn3-c2ccc(C)cc2)cc1Cl,133%
18,COc1cc(Cl)c(C)cc1NC(=O)c1cnn(-c2ccc(C)cc2)c1-n1cccc1,65%
19,O=C(Cn1c(=O)n(Cc2ccco2)c(=O)c2sc3ccccc3c21)Nc1ccc(F)cc1F,84%
20,CC(NC(=O)c1cccc(NC(=O)c2nsc3ccccc23)c1)c1ccccc1 (stereo unspecified),111%
21,COc1ccccc1CNC(=O)c1cccn1-c1nnc(N2CCCCC2)s1,10% (active)

row,Structure (SMILES),survival
1,CC(=O)c1ccc(N2CCN(C(=O)C3CCN(S(=O)(=O)c4c(C)noc4/C=C/c4ccc(C)cc4)CC3)CC2)cc1,127%
2,Cc1cccc(CN2C(=O)c3ccccc3Sc3ccc(C(=O)NCc4ccco4)cc32)c1,75%
3,Cc1cc(O)c(C(c2ccccc2)N2CCCCC2)c(=O)n1Cc1ccco1 (stereo unspecified),77%
4,COc1ccc(N2CCN(C(=O)CSc3n[nH]c(-c4ccccc4)n3)CC2)cc1,72%
5,Cc1ccccc1N(C)S(=O)(=O)c1nnc(NC(=O)c2ccccc2F)s1,33%
6,CC(=O)c1cccc(NC(=O)Cn2c(=O)c(CNc3ccc(C)cc3)cc3cc4c(cc32)OCCO4)c1,77%
7,COc1ccc(-c2cnc(C)o2)cc1S(=O)(=O)Nc1ccc(C)c(F)c1,60%
8,O=C(NCCC1=CCCCC1)c1ccc2c(=O)n3nc(Nc4ccccc4)sc3nc2c1,72%
9,Cc1cn2c(=O)cc(COC(=O)c3ccc(NC(=O)c4ccc(C(C)(C)C)cc4)cc3)nc2s1,-3% (active)
10,COc1ccc(OC)c(CNS(=O)(=O)c2ccc(-c3cc(C(F)(F)F)on3)s2)c1,-6% (active)
11,CC(C)(C)c1cc(-c2ccccc2)n[nH]1,132%
12,C#CCSc1nc2sc3c(c2c(=O)n1Cc1ccccc1)CCCC3,44%
13,CCc1cccc(NC(=O)CSc2nc3ccccc3nc2N2CCCCC2)c1,-13% (active)
14,CCOc1ccc(NC(=O)CC2C(=O)N(c3ccccc3)C(=O)N2C2CCCCC2)cc1 (stereo unspecified),69%
15,CCOc1ccc(CCNC(c2nnc(-c3ccccc3)o2)c2ccccc2Cl)cc1OCC (stereo unspecified),4% (active)
16,COc1cc(C(=O)N(CCc2ccccc2)C2CC3CCC(C2)N3C)cc(OC)c1OC (stereo unspecified),104%
17,Cc1ccc(C)c(N2CCN(c3nc4ccccc4n4c(C)nnc34)CC2)c1,87%
18,Cc1cc(Cl)ccc1NC(=O)CCn1nc(C)c2c(C)n(-c3ccccc3)nc2c1=O,68%
19,CCOC(=O)c1ccccc1NC(=O)Cn1c(=O)n(CCC(=O)N2CCc3ccccc3C2)c(=O)c2ccccc21,88%
